Only some compounds are listed: those with a hit (about 2.4% of all), similar ones and a draw of the others.
D2 PAM-1 = HTS Assay for Positive Allosteric Modulators of the Human D2 Dopamine Receptor: Primary Screen for Potentiators; HEK293 T-REx D2, calcium flux, EC20 dopamine potentiation; AID 485347, 2010; D(2) dopamine receptor (Homo sapiens), P14416; potentiation, % at 10 µM; actives 0.34% (n = 340,000);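 active means potentiation over 3 SD above the plate norm, cut at about 30% in these data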
Target sequence (P14416 whole entry, looked up): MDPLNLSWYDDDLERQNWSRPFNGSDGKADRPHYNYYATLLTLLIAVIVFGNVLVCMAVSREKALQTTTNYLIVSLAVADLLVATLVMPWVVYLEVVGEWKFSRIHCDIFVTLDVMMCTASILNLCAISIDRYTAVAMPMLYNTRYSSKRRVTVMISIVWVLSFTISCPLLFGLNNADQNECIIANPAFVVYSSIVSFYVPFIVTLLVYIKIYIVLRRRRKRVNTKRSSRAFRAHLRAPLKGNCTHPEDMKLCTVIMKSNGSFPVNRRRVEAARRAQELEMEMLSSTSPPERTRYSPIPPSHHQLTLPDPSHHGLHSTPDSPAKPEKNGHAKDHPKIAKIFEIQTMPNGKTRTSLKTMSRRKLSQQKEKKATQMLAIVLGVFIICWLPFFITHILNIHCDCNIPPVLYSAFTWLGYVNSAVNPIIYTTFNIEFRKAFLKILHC
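Cells plated with tetracycline inducer and held overnight at 30 C; calcium dye loaded 30–90 min at room temperature; baseline taken, compound added and read 180 s; EC20 dopamine then added and read 180 s.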
D2 ag-1 = HTS Assay for Allosteric Agonists of the Human D2 Dopamine Receptor: Primary Screen for Agonists | D(2) dopamine receptor (Homo sapiens), P14416 | HEK293 T-REx D2 cells, calcium flux agonist mode | activation, % at 2 µM | actives 0.53% (n = 340,000) | AID 485358, 2010;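 active means activation over 3 SD above normal in the single-dose calcium agonist read, cut at about 30% in these data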
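HEK293 Trex D2 cells, tetracycline-induced, o/n 30 C 5% CO2; no-wash Ca dye, RT 30–90 min; 10-cycle baseline, 23 nl cpd added, kinetic Ca read 180 s; agonist hits = positive Ca response.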
B2AR arrestin = qHTS assay of beta-arrestin-biased ligands of beta2-adrenergic receptor | Potency, µM (doses to about 46.1 µM), most hits filed as activators | beta-arrestin recruitment to beta2AR, cell-based reporter | actives 0.02% (n = 330,000) | AID 492947, 2010; active means well fitted activation curve with a large enough effect; inconclusive means small, poorly fitted or top-dose-only effect; further: nearly all actives have a fitted effect of over 65% in size
D2 PAM-2 = Beta-Arrestin HTS for Positive Allosteric Modulators of the Human D2 Dopamine Receptor: Potentiators | D(2) dopamine receptor (Homo sapiens), P14416 | DiscoveRx D2 beta-arrestin cells, luminescence, 90 min; 100% = 57 uM dopamine signal | potentiation, % (no concentration beside the values) | actives 0.23% (n = 360,000); in the data active means potentiation above about 50%; inconclusive means mostly about 30% to 49%
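PathHunter beta-arrestin assay in DiscoveRx D2 cells. Compounds were added with an EC20 of dopamine (50 nM final) for 90 min at 37 deg C. Luminescence was read 1 h after detection reagent, with 57 uM dopamine as the EC100 control.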
D2 ag-2 = Beta-Arrestin HTS for Positive Allosteric Modulators of the Human D2 Dopamine Receptor: Agonists. D(2) dopamine receptor (Homo sapiens), P14416. DiscoveRx PathHunter D2 beta-arrestin, luminescence, 90 min; 100% = 57 uM dopamine signal. activation, % (concentration not given with the values). actives 0.084% (n = 360,000). AID 624465, 2012; in the data active means activation above about 40%; inconclusive means between about 15% and that limit
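DiscoveRx PathHunter D2 beta-arrestin cells (2,100/well) attached overnight, then compound-stimulated 90 min at 37 C in HBSS/10 mM HEPES/0.1% Tween-20 buffer; beta-galactosidase complementation read by luminescence after 1 h at ambient temperature. Dopamine 57 uM final (EC100) as control.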
D2 antag = HTS Assay for Allosteric Antagonists of the Human D2 Dopamine Receptor: Primary Screen for Antagonists; HEK293 TREx D2 cells, calcium flux, dopamine EC80; inhibition, % at 10 µM; actives 2% (n = 340,000); AID 485344, 2010; in the data active means inhibition above about 30%; inactive means below that, where a call was filed
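Compounds are added to dye-loaded, induced HEK293 T-REx cells coupled to calcium release via D2; after a 3 min kinetic read an EC80 dopamine stimulus is given and fluorescence is recorded for 3 more min.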
Large screens that a line does not name were inactive.

Cc1nnc(NC(=O)c2ccc(S(=O)(=O)N3CC(C)CC(C)C3)cc2)o1 (stereo not drawn)	D2 PAM-1 35
Cc1nc2c(-c3ccccc3)c(C)[nH]n2c(=O)c1Cc1ccccc1	D2 antag 43
Cc1ccc(NC2=C(NC(=O)c3ccccc3)C(=O)c3ccccc3C2=O)cc1Cl	D2 PAM-2 65
CCOC(=O)CCCNC(=O)CN1C(=O)NC(c2ccccc2)(c2ccccc2)C1=O	none
Cc1c(Cl)cccc1NC(=O)c1ccc(C(=O)Nc2cccc(Cl)c2C)cc1	none (no result: B2AR arrestin, D2 PAM-2, D2 ag-2, D2 antag)
CN(C)CCNC(=O)c1coc(=O)c(Br)c1	none
Cc1ccc2c(c1)c1c(n2CC(O)CNC2CCCCC2)CCCC1 (stereo not drawn)	none
CCNCCC(=O)N1c2ccccc2Sc2ccc(C(F)(F)F)cc21	D2 antag 73
CCOC(=O)N1CCN(CCC(=O)Nc2ccc(OC)cc2OC)CC1	D2 ag-1 34, D2 antag 36
O=C(OCCCc1cc2ccccc2c(=O)o1)N1CCOCC1	none (no result: D2 PAM-1, D2 ag-1, D2 antag)
CN(C)S(=O)(=O)c1cccc(C(=O)Nc2ccc(Cl)cn2)c1	D2 antag 37
O=C(O)c1ccc(NS(=O)(=O)c2cc(C(=O)O)ccc2Br)cc1	D2 PAM-2 70
CCn1nnc(NC(=S)NC(=O)c2ccc(-c3cccc(Cl)c3)o2)n1	B2AR arrestin 17.8µM
Cc1cccc(C(C)C)c1NC(=O)Cc1ccc(S(=O)(=O)N2CCOCC2)s1	none
Cn1nc(C(F)(F)F)c(-c2cccc(C(F)(F)F)c2)c1NC(=O)c1cccnc1	none
CN(C)c1nc(=NCc2ccco2)ss1	B2AR arrestin 2.2µM
CCN(CC)C(=O)c1cccc(C)c1	none
COc1ccc2c(c1)C(=O)N(c1ccccc1)C(=O)C2	D2 PAM-1 31
Cc1cccc(Cc2c(C)nc3c(-c4ccccc4)c(C)[nH]n3c2=O)c1	none (no result: D2 PAM-1, B2AR arrestin, D2 PAM-2, D2 ag-2, D2 antag)
Cn1c(=O)c(=O)n(C)c2cc([N+](=O)[O-])c([N+](=O)[O-])cc21	D2 PAM-2 54, D2 ag-2 inconclusive
CC1(CC(=O)N/N=C/c2ccc(-c3ccc(Cl)cc3)o2)OCCO1	none
Cc1cc(-c2nn(-c3ccccc3F)cc2CN2CCC(C(N)=O)CC2)c(C)s1	none
O=C1c2ccccc2C(=O)N1CCCCN(C(=O)c1cc2ccccc2oc1=O)c1ccc(Cl)cc1	none
C/C(=N\NC(=O)c1ccncc1)c1cccc(NC(=O)c2ccc(C(C)(C)C)cc2)c1	none
CCN(C(=O)COC(=O)/C(C#N)=C/c1ccc(OC)cc1)C1CCS(=O)(=O)C1 (stereo not drawn)	D2 antag 36
COC(=O)c1ccc(NC(=O)CN2CCC(NC(=O)c3ccco3)CC2)cc1	none
O=C(Nc1ccc2nc3n(c(=O)c2c1)CCCC3)c1ccccc1F	none
CCCOc1ccccc1/C=C1/C(=O)ON=C1C	none
COc1ccc(NC(=O)CN2CCN(C(=O)c3ccco3)CC2)c(OC)c1	D2 ag-1 39
O=C(CCNC(=O)N1CC(=O)Nc2ccccc21)NCc1ccc(F)cc1	D2 antag 52
O=C(Nc1cccnc1)c1cc(-c2ccccc2O)on1	none
COc1cccc(Oc2nc(-c3ccccc3O)nc3ccccc23)c1	D2 antag 43
O=C(NNC(=S)Nc1ccccc1)c1ccncc1	D2 PAM-1 31
COc1ccc(-c2cc3ccccc3n2CC(O)Cn2nc(C)cc2C)cc1 (stereo not drawn)	none
CC(=O)c1ccc2noc(-c3ccc(F)cc3)c2c1	D2 PAM-2 59, D2 antag 34
CC(=O)Oc1ccc(C(=O)[C@H]2[C@H]3C(=O)N(c4ccccc4)C(=O)[C@H]3[C@@H]3C=CC=NN32)cc1	none
CCn1c2ccc(OC)cc2c2nc3ccccc3nc21	D2 PAM-1 31
CSc1ncccc1C(=O)NC1CCN(Cc2ccccc2)CC1	none
Cc1ccn2cc(CCNC(=O)C3CC=CCC3C(=O)O)nc2c1 (stereo not drawn)	none
CCOc1ncccc1C(=O)OCC(=O)N1CCc2ccccc21	none
COc1ccc(-c2onc3ccc(C(=O)/C=C/N(C)C)cc23)cc1	D2 ag-2 inconclusive
CCOc1ccc(NC(=O)C23CC4CC(C2)CC(c2ccccc2)(C4)C3)cc1	D2 antag 31
Cc1oc2cc3oc(=O)c(CCC(=O)NCCCC(=O)O)c(C)c3cc2c1C	D2 antag 33.3
O=C(Nc1ccccc1N1CCCCC1)c1ccc(-c2cccc(Cl)c2)o1	none
O=C(NCCCNC(=O)c1cnccn1)c1ccc(Br)cc1	none (no result: D2 PAM-1, D2 ag-1, D2 antag)
O=C(C1CC(=O)N(c2ccc(F)cc2)C1)N1CCOCC1 (stereo not drawn)	none (no result: D2 PAM-1)
O=C(NNC1CC(=O)N(c2ccc(Br)cc2)C1=O)c1ccco1 (stereo not drawn)	D2 ag-1 38
O=C(Nc1ccccc1)C(=O)Nc1ccc2c(c1)N(C(=O)C1CC1)CCC2	D2 antag 35
Cc1nnc(C)c2c(C)n(-c3ccc4ncccc4c3)c(C)c12	D2 antag 32.4
CCC(C)c1ccccc1OCCCCN1CCCC1 (stereo not drawn)	D2 antag 65
COc1ccc(/C=N/N2C(=O)CSC2=S)cc1Br	D2 antag 33
Cc1nnsc1NC(=O)OCc1ccc(C(C)(C)C)cc1	none
CCOc1ccc(S(=O)(=O)NC2=NCCCCC2)cc1	D2 PAM-1 71
O=C1CCC(C(=O)Nc2ccccc2N2CCCC2)=NN1	none
COc1ccc(C(C)=O)c(OC(=O)c2ccco2)c1	D2 PAM-1 39
COc1cccc2[nH]c(C(=O)NCc3ccccc3)cc12	D2 antag 41.7
COc1ccc(CC(NC(C)=O)C(=O)NC2CCN(S(=O)(=O)c3cccc4ccccc34)CC2)cc1OC (stereo not drawn)	none
Clc1ccc(-c2cn3c(n2)SCC3)cc1	none
COCCSc1ccccc1C(=O)Nc1ccccc1C(C)C	none
